Results reported in PubChem BioAssay (NCI).
This is part of a sample that, as a whole, favours compounds with a hit. Of some 83,000 tested, about 20% had one in any assay.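 Treatment: one concentration, 48 hours, 96-well format. Scoring: percent growth, with anything below 10 considered active.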 Active and inactive are the calls of the source.

Legend:
Assay in all cases: NCI-60 one-dose screen, 48 h (100 = growth as untreated, 0 = no growth, -100 = all killed)
Conditions in all cases: 10 µM unless noted
[1] = test system: SK-MEL-2 melanoma
[2] = test system: SN12C renal
[3] = test system: UO-31 renal
[4] = test system: TK-10 renal
[5] = test system: ACHN renal
[6] = test system: CAKI-1 renal
[7] = test system: A498 renal
[8] = test system: CCRF-CEM leukemia
[9] = test system: MOLT-4 leukemia
[10] = test system: EKVX NSCLC

Measured: growth

NC(N)=N/N=C/CO
inactive: [1] 107% | [2] 109% | [3] 80.9% | [4] 98.7% | [5] 102% | [6] 99.4% | [7] 117% | [8] 93.8% | [9] 95.7%

CCCCCCCSc1ccc(C(=O)O)cc1
inactive: [1] 103% | [2] 93.2% | [3] 84% | [4] 105% | [5] 94.6% | [6] 103% | [7] 97.5% | [8] 91.5% | [9] 106%

CN1CCN(c2ccc(Nc3ncc(Cl)c(NC[C@@H]4CCCO4)n3)cc2)CC1
active: [3] -15.6% | [5] 1.78% | [7] -25%
inactive: [10] 39% | [2] 28.2% | [4] 23.6% | [6] 26.6% | [8] 28% | [9] 16.8%

COc1cc(-c2ccc(N=Nc3c(O)c(C(=O)Nc4ccccc4OC)cc4ccccc34)c(OC)c2)ccc1N=Nc1c(O)c(C(=O)Nc2ccccc2OC)cc2ccccc12
active: [8] 9.35%
inactive: [10] 96.4% | [2] 98.6% | [3] 78.7% | [4] 110% | [5] 90.7% | [6] 83.8% | [7] 78% | [9] 93.8%

O=C(Nc1cccc2[nH]c(C(F)(F)F)nc12)c1cc(Cl)ccc1Cl
inactive: [2] 28.7% | [5] 48.1% | [8] 22.7% | [9] 17.9%
active: [1] -4.53% | [3] -3.23% | [4] 4.93% | [7] -7.02%

C[C@@H]1C(=O)N(C[C@@H](Cc2ccccc2)NC(=O)OCc2ccccc2)[C@]1(Cc1ccccc1)C(=O)OCc1ccccc1
active: [3] 8.74% | [7] -13.8% | [9] 6.42%
inactive: [10] 18.1% | [2] 41.7% | [4] 21.4% | [5] 22.3% | [6] 34.8% | [8] 67.3%

Cc1c(C(=O)O)nnn1-c1nccs1
inactive: [10] 92.9% | [2] 101% | [3] 91% | [4] 101% | [5] 99.9% | [6] 94.3% | [7] 86.4% | [8] 93.3% | [9] 103%

COc1ccc(C(=O)/C=C/c2cc3c(c(OC)c2)OCC(=O)N3)cc1
active: [8] 7.77% | [9] 6.17%
inactive: [1] 110% | [2] 48.7% | [3] 62.2% | [4] 116% | [5] 46.3% | [6] 20.8% | [7] 94.3%

Cc1csc(NC(=O)c2sc3nc(-c4cccs4)ccc3c2N)n1
inactive: [1] 87.2% | [2] 98% | [4] 118% | [5] 110% | [6] 102% | [7] 77.3% | [8] 70.3% | [9] 57.6%

O=C1C2=C(CCN(Cc3ccccc3)C2)N2CCN=C2N1Cc1ccc(F)cc1F
inactive: [10] 30.2% | [2] 28.8% | [3] 32.5% | [4] 44.8% | [5] 35.6% | [6] 32.9% | [7] 14.6% | [8] 56.7% | [9] 74.1%

C=C(Cl)COC(=O)C(C)(C)O
inactive: [1] 92.9% | [2] 107% | [3] 92.7% | [4] 89.5% | [5] 105% | [6] 94.6% | [7] 94.1% | [8] 92.6% | [9] 97.1%

CCC(=O)OC1=C(C)SC2=NC(c3ccc(Cl)c(Cl)c3)=CC(c3cc(OC)c(OC)c(OC)c3)N21 (configuration not stated)
inactive: [1] 107% | [2] 95.3% | [4] 133% | [5] 102% | [6] 87.8% | [7] 116% | [8] 90.7% | [9] 99.3%

CN(C)c1ccc(C#Cc2c(F)cccc2Cl)cc1
inactive: [10] 63.5% | [2] 82.2% | [3] 41.2% | [4] 96.8% | [5] 83.5% | [6] 82.4% | [7] 42.6% | [8] 88.6% | [9] 89.4%

Nc1ccc(CCCCc2ccccc2)c(Cl)c1
inactive: [1] 91.2% | [2] 87.4% | [3] 63.9% | [5] 94.2% | [6] 83.8% | [7] 73.2% | [8] 60.1% | [9] 69.2%

COc1ccc(O)c(-c2cc(-c3ccccc3)c(C#N)c(=O)[nH]2)c1
inactive: [10] 104% | [2] 85.1% | [3] 68.2% | [4] 88.2% | [5] 106% | [6] 95.1% | [7] 65.9% | [8] 91.7% | [9] 102%

O=C(O)CC1Sc2ccccc2NC1=O (configuration not stated)
inactive: [10] 113% | [2] 102% | [3] 86.3% | [4] 149% | [5] 95.5% | [6] 72.8% | [7] 124% | [8] 107% | [9] 92.5%

CCNCCNc1cc(-c2cccc(C(F)(F)F)c2)c(C#N)c2nc3ccccc3n12
inactive: [7] 81.4%
active: [10] -89.5% | [2] -47% | [3] -81.8% | [4] -92.9% | [5] -100% | [6] -70.8% | [8] -12.3% | [9] -33.2%

O=C1C2=C(CCN(Cc3ccccc3)C2)N2CCN=C2N1Cc1ccc(C(F)(F)F)cc1
active: [7] -0.0454%
inactive: [10] 20.6% | [2] 23.1% | [3] 25.4% | [4] 37.7% | [5] 31.3% | [6] 28.6% | [8] 52.6% | [9] 59.8%

CN(C)c1ccc(/C=C/c2c(F)cccc2F)cc1
inactive: [10] 76.2% | [2] 98.2% | [3] 55.6% | [4] 109% | [5] 92.7% | [6] 94.6% | [7] 77.2% | [8] 101% | [9] 97.4%

CO[C@H]1/C=C/O[C@@]2(C)Oc3c(C)c(O)c4c(c3C2=O)C(=O)C(/C=N/N(c2ccccc2)c2ccccc2)=C(NC(=O)/C(C)=C\C=C\[C@H](C)[C@H](O)[C@@H](C)[C@@H](O)[C@@H](C)[C@H](OC(C)=O)[C@@H]1C)C4=O
active: [1] -60.8% | [2] -49.2% | [3] -19.3% | [4] -1.72% | [5] -33% | [6] -4.42% | [7] -5.29% | [8] 1.62% | [9] 3.36%

CC/C=C/[C@@H]1C=C[C@@H]2CCC[C@H]2[C@@H]1CC[C@H](O)[C@H](C)N
active: [3] -80% | [4] 8.1% | [5] -56.8% | [6] -50.6% | [8] -44% | [9] -47.2%
inactive: [10] 82.3% | [2] 41.1% | [7] 82.1%

COc1cc(NC(=O)c2cccc(-c3cc(=O)c4c(OC)c(OC)c(OC)cc4o3)c2)cc(OC)c1OC
inactive: [1] 41.7% | [2] 45.9% | [3] 20.9% | [4] 69.4% | [6] 40.6% | [7] 57.4% | [8] 31.3% | [9] 10.4%

Clc1ccc2[nH]c3c(NCCCN4CCOCC4)ncnc3c2c1
inactive: [1] 94.5% | [2] 82.5% | [3] 57.2% | [4] 78.3% | [5] 45.1% | [6] 75.9% | [7] 58.4% | [9] 53.5%

CCOC(=O)C(O)C(O)(c1ccccc1)c1ccccc1 (configuration not stated)
inactive: [10] 100% | [2] 99% | [3] 91.2% | [4] 100% | [5] 97.4% | [6] 97% | [7] 98.3% | [8] 99.1% | [9] 95.1%

O=C1Nc2ccccc2SC1C1SC(=S)N(Cc2ccccc2)C1=O (configuration not stated)
inactive: [10] 105% | [2] 99.5% | [3] 73.1% | [4] 21.8% | [5] 108% | [6] 78.2% | [7] 109% | [8] 51.1% | [9] 67.3%

C=C(C=O)C1CCC2(C(=O)O)CCC3(C)C(CCC4C5(C)CCC(O)C(C)(C)C5CCC43C)C12 (configuration not stated)
inactive: [10] 41.9% | [2] 21.5% | [4] 50.5% | [7] 55.2% | [9] 10.4%
active: [3] -69.3% | [5] -65.4% | [6] -27.6% | [8] 6.48%

Cc1cnc(Nc2ccc(N3CCN(C)CC3)cc2)nc1Nc1ccc(Cl)c(NS(=O)(=O)C(C)(C)C)c1
active: [3] -20.7% | [4] 0.435% | [5] -4.72% | [7] -85.4% | [9] 10%
inactive: [10] 32.5% | [2] 34% | [8] 34.2%

CCN(CC)S(=O)(=O)c1ccc(O)c(NC(=O)c2[nH]c(C)c(C(C)=O)c2CCc2ccc(Cl)cc2)c1
inactive: [10] 78% | [2] 43% | [3] 23.5% | [4] 53.9% | [5] 36.2% | [6] 56.8% | [7] 26% | [8] 62% | [9] 28.3%

CCNCCNc1cc(-c2ccc(C(=O)OC)cc2)c(C#N)c2nc3ccccc3n12
active: [3] -11.3% | [8] -3.88%
inactive: [10] 84.8% | [2] 67.4% | [4] 87.3% | [5] 36.4% | [6] 58.2% | [7] 81.9% | [9] 28.3%

OC(COc1cccc2ccccc12)CN1CCN(c2ccccc2)CC1 (configuration not stated)
inactive: [10] 103% | [2] 98.7% | [3] 82.2% | [4] 104% | [5] 104% | [6] 47% | [7] 95.5% | [9] 107%
